From PubChem BioAssay (EPA / NIEHS) come the findings set out here.

Each structure is given as a SMILES string. Activity calls are given as the source filed them. The calls were made as follows: active = hit-call score of the fitted dose curve at least 0.9, where 1 is the maximum; inactive = score below 0.9.

Settings in all cases: mRNA level, 48 h; actives raise or lower the signal
Read-out in test [1]: Alkaline Phosphatase, Placental (ALPP) gene, ALPP (gene 250)
As to the kind of experiment: LTEA_HepaRG_ALPP: Life Technologies and Expression Analysis (LTEA) Assay for Alkaline Phosphatase, Placental (ALPP) gene using HepaRG (AID 2283468).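 As to AC50: differentiated human HepaRG liver cells in serum-free induction medium.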 An outline of the steps: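 ALPP transcript level, measured by qRT-PCR and normalized to three housekeeping genes (ACTB, GAPDH, POLR2A), after 48 h dosing of differentiated HepaRG in serum-free induction medium. Top concentration 100 uM with half-log dilutions (8 points, 0.5% DMSO, duplicates); bidirectional fitting relative to DMSO.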

Read-out in test [2]: Bcl-2 (BAD) gene, BAD (gene 572)
Put plainly: LTEA_HepaRG_BAD: Life Technologies and Expression Analysis (LTEA) Assay for Bcl-2 (BAD) gene using HepaRG (AID 2283469). An outline of the steps:
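BAD transcript change, measured by qRT-PCR against three housekeeping genes and fitted in both directions relative to 0.5% DMSO, after 48 h chemical treatment of human HepaRG liver cells at concentrations up to 100 uM.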

Read-out in test [3]: Bcl-2 (BAX) gene, BAX (gene 581)
As to the kind of experiment: LTEA_HepaRG_BAX: Life Technologies and Expression Analysis (LTEA) Assay for Bcl-2 (BAX) gene using HepaRG (AID 2283470). An outline of the steps: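 Concentration-response endpoint fitted in both directions relative to 0.5% DMSO vehicle. Human HepaRG cultures receive test chemicals for 48 h at up to 100 uM; BAX mRNA is quantified by qRT-PCR against housekeeping genes.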

Read-out in test [4]: adenosine kinase (ADK) gene, ADK (gene 132)
As to the kind of experiment: LTEA_HepaRG_ADK: Life Technologies and Expression Analysis (LTEA) Assay for adenosine kinase (ADK) gene using HepaRG (AID 2283471). In outline: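 Following 48 h exposure of HepaRG cells in 0.5% DMSO (top concentration 100 uM, duplicate wells), ADK mRNA induction or suppression was measured by qRT-PCR, normalised to ACTB/GAPDH/POLR2A, and fitted bidirectionally relative to vehicle.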

Read-out in test [5]: Alpha-fetoprotein (AFP) gene, AFP (gene 174)
Put plainly: LTEA_HepaRG_AFP: Life Technologies and Expression Analysis (LTEA) Assay for Alpha-fetoprotein (AFP) gene using HepaRG (AID 2283472). An outline of the steps: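 After a 48 h plating period, cells are moved to serum-free induction medium and dosed in duplicate (100 uM maximum, half-log dilutions, 0.5% DMSO) for another 48 h. Total RNA goes to TaqMan qRT-PCR; AFP signal is housekeeping-normalized.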

Read-out in test [6]: BCL2L11 (gene 10018)
Put plainly: LTEA_HepaRG_BCL2L11: Life Technologies and Expression Analysis (LTEA) Assay for Bcl-2 (BCL2L11) gene using HepaRG (AID 2283473). An outline of the steps:
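BCL2L11 transcript levels are measured by Fluidigm qRT-PCR, normalized to three housekeeping genes. HepaRG cultures were plated 48 h, then treated 48 h with test chemical (top 100 uM, half-log, 0.5% DMSO vehicle); curves were fitted bidirectionally against DMSO.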

Read-out in test [7]: Apolipoprotein A-V (APOA5) gene, APOA5 (gene 116519)
As to the kind of experiment: LTEA_HepaRG_APOA5: Life Technologies and Expression Analysis (LTEA) Assay for Apolipoprotein A-V (APOA5) gene using HepaRG (AID 2283474). An outline of the steps: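 APOA5 transcript levels were quantified by qRT-PCR, normalized to three housekeeping genes, after 48 h chemical treatment of HepaRG cells (8 points, 100 uM maximum, half-log steps, 0.5% DMSO). Curves fitted in both directions against vehicle.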

Read-out in test [8]: Apoptosis regulator Bcl-2 (Homo sapiens) (UniProt P10415)
Put plainly: LTEA_HepaRG_BCL2: Life Technologies and Expression Analysis (LTEA) Assay for Bcl-2 gene using HepaRG (AID 2283475).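 Also: BCL2 transcript by TaqMan qRT-PCR normalised to ACTB GAPDH and POLR2A.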 An outline of the steps:
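Expression change of BCL2 mRNA in HepaRG after 48 h dosing, quantified by TaqMan qRT-PCR against three endogenous controls. Concentration-response used eight points up to 100 uM, vehicle 0.5% DMSO.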

Read-out in test [9]: Bcl-2 (BID) gene, BID (gene 637)
Put plainly: LTEA_HepaRG_BID: Life Technologies and Expression Analysis (LTEA) Assay for Bcl-2 (BID) gene using HepaRG (AID 2283476). In outline:
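Gain or loss of BID expression is fitted relative to 0.5% DMSO vehicle. Human HepaRG liver cells received a 48 h chemical exposure over an eight-point concentration range.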

Read-out in test [10]: Caspase-3 (Homo sapiens) (UniProt P42574)
Put plainly: LTEA_HepaRG_CASP3: Life Technologies and Expression Analysis (LTEA) Assay for cysteine-aspartic acid protease (CASP3) using HepaRG (AID 2283477). In outline: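 Expression of CASP3 was quantified by TaqMan qRT-PCR against three housekeeping genes (ACTB, GAPDH, POLR2A), bidirectionally versus 0.5% DMSO. HepaRG cultures received compounds in duplicate, top 100 uM with half-log steps, for 48 h in serum-free induction medium.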

Read-out in test [11]: Cytochrome P450 (CYP24A1), CYP24A1 (gene 1591)
Put plainly: LTEA_HepaRG_CYP24A1: Life Technologies and Expression Analysis (LTEA) Assay for Cytochrome P450 (CYP24A1) using HepaRG (AID 2283478). In outline:
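mRNA of CYP24A1 quantified by TaqMan qRT-PCR (ACTB/GAPDH/POLR2A normalization) after 48 h chemical exposure of HepaRG cells, top concentration 100 uM, half-log steps, 0.5% DMSO vehicle, duplicates. Curves fitted bidirectionally against DMSO baseline.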

Read-out in test [12]: Cytochrome P450 (CYP1A2), CYP1A2 (gene 1544)
As to the kind of experiment: LTEA_HepaRG_CYP1A2: Life Technologies and Expression Analysis (LTEA) Assay for Cytochrome P450 (CYP1A2) using HepaRG (AID 2283479). An outline of the steps:
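CYP1A2 transcript measured by TaqMan qRT-PCR against three housekeeping genes after 48-hour chemical exposure of HepaRG cells. Eight-point half-log series topping at 100 uM in 0.5% DMSO, duplicates; gain or loss fitted relative to vehicle.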

Read-out in test [13]: cysteine-aspartic acid protease (CASP8), CASP8 (gene 841)
As to the kind of experiment: LTEA_HepaRG_CASP8: Life Technologies and Expression Analysis (LTEA) Assay for cysteine-aspartic acid protease (CASP8) using HepaRG (AID 2283480). In outline:
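HepaRG, 48 h exposure, duplicate wells; 8 conc, half-log from 100 uM, 0.5% DMSO. Serum-free induction medium. CASP8 mRNA by TaqMan qRT-PCR, norm. ACTB/GAPDH/POLR2A; gain/loss fitted vs DMSO.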

Read-out in test [14]: Cytochrome P450 (CYP2B6), CYP2B6 (gene 1555)
As to the kind of experiment: LTEA_HepaRG_CYP2B6: Life Technologies and Expression Analysis (LTEA) Assay for Cytochrome P450 (CYP2B6) using HepaRG (AID 2283481). An outline of the steps:
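CYP2B6 transcript level quantified by qRT-PCR against three housekeeping genes, fitted bidirectionally relative to DMSO. HepaRG cultures received chemicals for 48 h, 8-point half-log series from 100 uM in 0.5% DMSO, duplicate wells, serum-free induction medium.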

Read-out in test [15]: Cytochrome P450 2C19 (Homo sapiens) (UniProt P33261)
Put plainly: LTEA_HepaRG_CYP2C19: Life Technologies and Expression Analysis (LTEA) Assay for CYP2C19 using HepaRG (AID 2283482). In outline:
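CYP2C19 transcript levels by qRT-PCR, normalized to three housekeeping genes, in HepaRG cells after 48 h chemical exposure. Eight-point half-log series topping at 100 uM, 0.5% DMSO vehicle. Increases and decreases both fitted against DMSO.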

Read-out in test [16]: CYP2C8 (gene 1558)
As to the kind of experiment: LTEA_HepaRG_CYP2C8: Life Technologies and Expression Analysis (LTEA) Assay for CYP2C8 using HepaRG (AID 2283483). In outline:
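CYP2C8 mRNA induction or loss, by qRT-PCR normalized to ACTB/GAPDH/POLR2A, is read in HepaRG cells after 48 h treatment. Concentrations run from 100 uM down in half-log dilutions, with 0.5% DMSO as vehicle and baseline.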

Read-out in test [17]: CYP2C9 (gene 1559)
As to the kind of experiment: LTEA_HepaRG_CYP2C9: Life Technologies and Expression Analysis (LTEA) Assay for CYP2C9 using HepaRG (AID 2283484). An outline of the steps:
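Cells plated 48 h, switched to serum-free induction medium, then treated in duplicate for 48 h at eight concentrations (max 100 uM, 0.5% DMSO). RNA then analysed by qRT-PCR for CYP2C9; curves fitted in both directions relative to DMSO.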

Read-out in test [18]: CYP2E1 (gene 1571)
As to the kind of experiment: LTEA_HepaRG_CYP2E1: Life Technologies and Expression Analysis (LTEA) Assay for CYP2E1 using HepaRG (AID 2283485). An outline of the steps: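 Differentiated HepaRG cells were treated in duplicate for 48 h with chemicals in 0.5% DMSO, from 100 uM downward in half-log dilutions. RNA was then analysed by qRT-PCR for CYP2E1 induction or loss.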

Read-out in test [19]: CYP4A11 (gene 1579)
Put plainly: LTEA_HepaRG_CYP4A11: Life Technologies and Expression Analysis (LTEA) Assay for CYP4A11 using HepaRG (AID 2283486). In outline: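 Readout is CYP4A11 transcript level by qRT-PCR, normalized to three housekeeping genes and fitted bidirectionally against 0.5% DMSO. Human HepaRG cells were treated 48 h, in duplicate, with an 8-point half-log series topping at 100 uM.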

Read-out in test [20]: Peroxisomal acyl-coenzyme A oxidase 1 (ACOX1) gene, ACOX1 (gene 51)
Put plainly: LTEA_HepaRG_ACOX1: Life Technologies and Expression Analysis (LTEA) Assay for Peroxisomal acyl-coenzyme A oxidase 1 (ACOX1) gene using HepaRG (AID 2283467). An outline of the steps: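 Measured by qRT-PCR against three housekeeping genes: ACOX1 transcript change in human HepaRG cells after 48 h dosing. Concentrations ran up to 100 uM in half-log steps. Curves were fitted bidirectionally relative to 0.5% DMSO.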

Caspase-3 (Homo sapiens), sequence (P42574 whole entry, looked up): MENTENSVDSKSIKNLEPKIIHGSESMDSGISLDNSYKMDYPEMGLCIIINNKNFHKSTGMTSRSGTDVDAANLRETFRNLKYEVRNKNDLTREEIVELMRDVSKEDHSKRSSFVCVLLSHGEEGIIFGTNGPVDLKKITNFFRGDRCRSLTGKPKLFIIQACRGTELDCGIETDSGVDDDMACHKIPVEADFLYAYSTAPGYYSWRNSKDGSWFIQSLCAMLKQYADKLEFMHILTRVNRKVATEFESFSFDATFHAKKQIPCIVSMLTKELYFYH
Apoptosis regulator Bcl-2 (Homo sapiens), sequence (P10415 whole entry, looked up): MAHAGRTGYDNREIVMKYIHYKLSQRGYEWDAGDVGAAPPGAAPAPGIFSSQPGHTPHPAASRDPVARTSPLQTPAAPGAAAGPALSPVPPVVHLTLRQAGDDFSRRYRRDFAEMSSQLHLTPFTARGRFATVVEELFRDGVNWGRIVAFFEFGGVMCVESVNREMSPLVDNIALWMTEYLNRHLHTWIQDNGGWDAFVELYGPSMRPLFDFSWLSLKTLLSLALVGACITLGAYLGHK
Cytochrome P450 2C19 (Homo sapiens), sequence (P33261 whole entry, looked up): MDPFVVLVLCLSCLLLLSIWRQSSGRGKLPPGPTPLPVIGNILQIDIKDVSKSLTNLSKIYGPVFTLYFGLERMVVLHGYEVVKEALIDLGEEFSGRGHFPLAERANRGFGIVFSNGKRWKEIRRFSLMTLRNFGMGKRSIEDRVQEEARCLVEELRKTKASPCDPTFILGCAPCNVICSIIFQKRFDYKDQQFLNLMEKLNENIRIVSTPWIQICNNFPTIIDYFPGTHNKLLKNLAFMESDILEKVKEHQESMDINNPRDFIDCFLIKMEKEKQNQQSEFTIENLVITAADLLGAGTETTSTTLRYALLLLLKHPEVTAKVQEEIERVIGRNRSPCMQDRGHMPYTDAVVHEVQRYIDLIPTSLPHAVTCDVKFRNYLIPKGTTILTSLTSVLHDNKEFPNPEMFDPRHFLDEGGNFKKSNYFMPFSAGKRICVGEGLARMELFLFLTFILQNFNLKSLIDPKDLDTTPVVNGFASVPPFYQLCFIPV

Take `CC(COCC(C)OC(=O)c1ccccc1)OC(=O)c1ccccc1` (centres undefined): the result in [1], in [2], in test [3], in [4], in test [5] and in test [6] was inactive. Besides, the call in test [7], in test [8], in [9], in test [10], in [11] and in [12] was inactive. For the same compound, the outcome in test [13], in test [14], in test [15], in [16], in test [17] and in [18] was inactive. The result in [19] was inactive.

Regarding `c1ccc2occc2c1`, the compound was classed as inactive in test [20], in [1], in test [2], in [4], in test [5] and in [6]. Further, the outcome in test [7], in test [8], in test [9], in test [10], in test [11] and in test [12] was inactive. Moreover, the result in test [13], in [15], in test [16], in test [17], in test [18] and in test [19] was inactive.

As to `CS(=O)(=O)c1ccc([C@@H](C[C@H]2CCC(=O)C2)C(=O)Nc2cnccn2)cc1Cl`, the call in test [20], in [17], in [18] and in [19] was inactive. The AC50 in [1] was 2.94 µM (active); in test [2], 1.23 µM (active); in test [4], 952 nM (active); in test [5] it was 0.908 µM (active); in test [6] it was 1.15 µM (active); in test [7] it was 50 µM (active). For the same compound, the AC50 is 16.1 µM (active) in test [8]; 2.25 µM (active) in test [9]; 843 nM (active) in test [10]; 1.2 µM (active) in test [13]; 1.38 µM (active) in test [15]; 1.09 µM (active) in test [16].

Regarding `Cc1cc(SC2=C(O)C[C@@](CCc3ccc(N)cc3)(C(C)C)OC2=O)c(C(C)(C)C)cc1CO`, the call in test [20], in [1], in test [2], in test [4], in test [5] and in [6] was inactive. The call in test [7], in test [8], in [9], in test [10], in test [11] and in test [13] was inactive. Further, the result in test [17] was inactive. Besides, the AC50 in test [12] is 572 nM (active); in [15], 0.972 µM (active); in [16] it was 3.03 µM (active); in test [18] it was 7.16 µM (active); in test [19] it was 2.25 µM (active).

Take `NC(=Nc1ccccc1)Nc1ccccc1`: the call in test [20], in test [1], in [2], in test [4], in [6] and in [7] was inactive. For the same compound, the result in [8], in test [9], in test [10], in test [11], in [13] and in [14] was inactive. The outcome in test [15], in test [16], in test [17], in test [18] and in [19] was inactive. Moreover, the AC50 in test [5] was 70.9 µM (active).
